Results on 37 compounds are retold here after the supplement of paper PMC7866885, “A novel bicyclic 2,4-diaminopyrimidine inhibitor of Streptococcus suis dihydrofolate reductase” (PeerJ, 2021).

Molecules are shown by their SMILES. ± gives the standard deviation.

Assay [1] relates to Streptococcus suis HE06. Description: percent growth relative to DMSO control; higher = less growth inhibition. The following applies: 10 µM; incubation time 18 h. As to the method:
(§1)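 CLSI broth microdilution: 5x10^4 CFU of Streptococcus suis (strain P1/7 or HE06) incubated with 10 µM Pathogen Box compound in cation-adjusted Mueller Hinton broth, 37 °C, 5% CO2, 18 h. Growth read as OD600 and expressed as percent of the DMSO-treated control (100%); mean ± SD of three independent experiments.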

Assay [2] has as its system Streptococcus suis P1/7. The assay is described as above. The following applies: 10 µM; incubation time 18 h. Here is the method: as §1

As to `Cc1ccc(-c2cc(C(=O)Nc3cccnc3)c3cc(Br)ccc3n2)cc1`, the percent growth in assay [1] stood at 99.1 ± 11%; in assay [2], 69.7 ± 1.4%. For `Cc1nn(C)cc1C(C)Nc1nncc(-c2ccc(C(F)(F)F)cc2)n1` (stereo not drawn), the percent growth was 116 ± 20% in assay [1] and 103 ± 32% in assay [2].

For `Cc1cc(C)c2cc(C(=O)NC3CCCCCCC3)[nH]c2c1`, the figures for the percent growth in assay [1] and in assay [2] were 90.5 ± 14% and 90.1 ± 32%, respectively. For the compound `CCOc1ccc(OCC(=O)Nc2cc(C)cc(C)c2)cc1`, the percent growth in assay [1] was determined as 96.3 ± 4.6%; in assay [2], 94.3 ± 16%.

Consider `COc1ccc(N(CCc2cccc(C)n2)C(C)=O)cc1`, for which the percent growth was determined as 112 ± 54% in assay [1] and 62.6 ± 12% in assay [2]. As for `CNCCC(Oc1ccc(C(F)(F)F)cc1)c1ccccc1` (stereo not drawn), the percent growth in assay [1] is 104 ± 4%; in assay [2], 98.5 ± 39%.

With `c1ccc(Oc2ccc(-c3cncc(-c4ccc5[nH]ccc5c4)n3)cc2)cc1`, the values for the percent growth in assay [1] and in assay [2] were 109 ± 24% and 83.7 ± 20%, respectively. In the same order, the values of `Oc1c(I)cc(I)c2cccnc12` are 0.688 ± 0.61% and -0.0569 ± 0.099%. The matching figures for `Nc1ncc(Br)cc1-c1nc2cc(Cl)cnc2[nH]1`: 92.2 ± 8.1% and 100 ± 9.8%. The matching figures for `CCOc1ccc(-c2nc(CNCCc3ccc(F)cc3)cs2)cc1`: 97.3 ± 4.6% and 29.5 ± 51%.

Consider `CC(C)N=c1cc2n(-c3ccc(Cl)cc3)c3ccccc3nc-2cc1Nc1ccc(Cl)cc1`, for which the figures for the percent growth in assay [1] and in assay [2] were 29.6 ± 51% and 48.2 ± 42%, respectively. As to `O=C(Nc1ccc(N2CCNCC2)cc1)c1ccn2ncc(-c3cccc(Cl)c3)c2n1`, the percent growth stood at 98.9 ± 27% in assay [1] and 75.2 ± 22% in assay [2]. Consider `O=C(c1[nH]nc2c1CCCC2)N1CCN(Cc2ccc3c(c2)OCO3)CC1`, for which the percent growth in assay [1] was determined as 81.9 ± 4.7%; in assay [2] it was 99.9 ± 45%. Consider `CC(=O)NCC1CN(c2ccc(-c3ccc(CNCc4cn[nH]n4)cc3)c(F)c2)C(=O)O1` (stereo not drawn), for which the percent growth in assay [1] is 0.542 ± 0.94%. In the case of `Cc1[nH]c2ccccc2c1C(c1cccs1)N1CCN(C)CC1` (stereo not drawn), the figures for the percent growth in assay [1] and in assay [2] were 49 ± 25% and 86.1 ± 38%, respectively. For the compound `Cc1nn(C(=O)Nc2cccc(C(F)(F)F)c2)c(C)c1Sc1ncccn1`, the percent growth in assay [1] was 25.4 ± 40%; in assay [2], -0.122 ± 0.21%. In the case of `CC(C)C(Oc1cccc2ccccc12)C(=O)O` (stereo not drawn), the values for the percent growth in assay [1] and in assay [2] were 87 ± 4.3% and 64 ± 22%, respectively. Consider `COc1ccc(Cl)cc1NC(=O)CN(C)C(=O)c1cnn(-c2ccccc2)n1`, for which the percent growth came to 79.4 ± 7.2% in assay [1] and 80.3 ± 29% in assay [2]. Turning to `CC1CCCN(C(=O)C(C)Nc2cc(Cl)ccc2N2CCOCC2)C1` (stereo not drawn), the figures for the percent growth in assay [1] and in assay [2] were 92 ± 11% and 94.4 ± 32%, respectively. Turning to `CC[P](CC)(CC)=[Au][S][C@H]1O[C@@H](COC(C)=O)[C@H](OC(C)=O)[C@@H](OC(C)=O)[C@@H]1OC(C)=O`, the percent growth in assay [1] came out at 4.65 ± 3%; in assay [2] it was 1.51 ± 1.8%. For the compound `Nc1ncnc2[nH]nc(Cc3cccc4ccccc34)c12`, the percent growth came to 104 ± 35% in assay [1] and 66.1 ± 20% in assay [2]. The matching figures for `O=C(c1cc2ccccc2o1)N1CCN(Cc2ccc3c(c2)OCO3)CC1`: 84.6 ± 20% and 102 ± 20%. For the compound `FC(F)(F)c1cc(NCCc2ccccc2)nc(-c2ccccn2)n1`, the percent growth in assay [1] is 1.92 ± 3.3%; in assay [2], 9.89 ± 17%.

As to `NC(=O)c1cc(-c2ccsc2)ccc1OCCOc1ccccc1`, the percent growth in assay [1] came out at 118 ± 40%; in assay [2] it was 120 ± 58%. With `CC(C)C(NC(=O)Cc1cccc2ccccc12)C(=O)Nc1cccc(C#N)c1` (stereo not drawn), the figures for the percent growth in assay [1] and in assay [2] were 84.6 ± 21% and 158 ± 100%, respectively.

`c1cncc(NCc2ccc(-c3cc4ccncc4cc3OC3CCNCC3)s2)c1`: the results for the percent growth in assay [1] and in assay [2] were 100 ± 18% and 66.3 ± 22%, respectively. On to `Cc1ccc(-c2nc(CN(Cc3ccccn3)C(C)C)cs2)o1`, for which the figures for the percent growth in assay [1] and in assay [2] were 25.7 ± 44% and 19.4 ± 34%, respectively.

As to `CCCn1c(CNc2ccccc2O)nc2ccccc21`, the percent growth in assay [1] was 62.6 ± 7.6%; in assay [2], 82.1 ± 38%.

For the compound `Cc1cccc(NC(=O)c2cc(S(=O)(=O)N(C)c3ccc(F)cc3)ccc2Cl)n1`, the percent growth is 111 ± 31% in assay [1] and 112 ± 33% in assay [2]. With `CC(=O)N1CCN(c2ccc(Oc3ccc(Cl)cc3O)cc2)CC1`, the figures for the percent growth in assay [1] and in assay [2] were 142 ± 58% and 95.7 ± 30%, respectively.

`COc1nc2ccc(Br)cc2cc1[C@@H](c1ccccc1)[C@@](O)(CCN(C)C)c1cccc2ccccc12`: the percent growth turned out to be 59.8 ± 13% in assay [1] and 68.8 ± 37% in assay [2].

Consider `CNC1C(OC2C(OC3C(O)C(O)C(NC(=N)N)C(O)C3NC(=N)N)OC(C)C2(O)C=O)OC(CO)C(O)C1O` (stereo not drawn), for which the results for the percent growth in assay [1] and in assay [2] were 99.9 ± 10% and 86.1 ± 18%, respectively.

Consider `CC(=O)Nc1ccc(NC(=O)c2cc(-c3cc(Cl)ccc3O)[nH]n2)cc1`, for which the percent growth was 96.5 ± 11% in assay [1] and 104 ± 13% in assay [2]. For `Cc1nn2c(O)c3c(nc2c1-c1ccc(F)cc1)CCCC3`, the percent growth in assay [1] is 63.3 ± 22%; in assay [2] it was 45.5 ± 21%. The matching figures for `CNC(=O)C1Cc2c([nH]c3cc(Cl)ccc23)C2(CCN(CCc3ccccc3)CC2)N1` (stereo not drawn): 95.5 ± 23% and 77.4 ± 9%. As for `O=C(Nc1ccc(N2CCNCC2)nc1)c1oc(-c2ccccc2)nc1C(F)(F)F`, the percent growth in assay [1] stood at 93.7 ± 20%; in assay [2] it was 63.6 ± 18%.

As to `O=C(C1CCN(c2nnc(-n3cccc3)s2)CC1)N1CCC(Cc2ccccc2)CC1`, the percent growth in assay [1] was found to be 120 ± 18%; in assay [2], 100 ± 41%.
